# Measurements reported in PubChem BioAssay (NCATS).
# Inconclusive results are not listed. A call without a number means that no potency is given here. A number with no mark means an inactive call. The source made the active and inactive calls. Calls come from the whole dose curve; as a rule, active = well fitted curve in the direction sought with a large enough effect; inconclusive = small, poorly fitted or top-dose-only effect, or another doubt; inactive = no such curve, though single readings can be large; an effect the other way counts as inactive or inconclusive.
# Experiments:
# [1] = tested on: Zika virus NS2B-NS3 protease (linked construct); assay: Primary screen NINDS Rhodamine qHTS for Zika virus inhibitors (AID 1347160); conditions: purified NS2B-NS3 protease, Rhodamine110 substrate fluorescence; series mostly up to 57.1 µM; note: nearly all actives have a fitted effect of over 55% in size; note: potency is the fitted concentration of half-maximal effect
# How it was run: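 Kinetic fluorescence (Ex 480 nm, Em 540 nm) over 15 min with 1.5 microM Rhodamine110 peptide and 25 nM linked protease.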
# [2] = tested on: Zika virus NS2B-NS3 protease (unlinked complex); assay: Primary screen GU Rhodamine qHTS for Zika virus inhibitors: Unlinked NS2B-NS3 protease assay (AID 1347159); conditions: Recombinant ZIKV NS2B-NS3 protease, Rhodamine110 substrate fluorescence; series mostly up to 107 µM; note: nearly all actives have a fitted effect of over 60% in size; note: potency is the fitted concentration of half-maximal effect
# How it was run: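 A qHTS format was used, with compound concentrations ranging up to 114 microM. Each compound was preincubated with 25 nM NS2B-NS3 protease, and the substrate was then added at 1.5 microM. Curves were fitted with a 4-parameter Hill model.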
# [3] = Confirmatory screen NINDS Rhodamine qHTS for Zika virus inhibitors (AID 1347161); conditions: purified enzyme assay, Rhodamine110 substrate fluorescence, 15 min; series mostly up to 114 µM; note: nearly all actives have a fitted effect of over 60% in size; note: potency is the fitted concentration of half-maximal effect;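 for activity change, negative = inhibition: purified Zika NS2B-NS3 protease with linked NS2B cofactor domain and Rhodamine110 peptide substrate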
# How it was run: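 Percent inhibition, normalized to uninhibited and enzyme-free controls, is fitted to a 4-parameter Hill equation. Fluorescence change comes from a 15-min cleavage of 1.5 microM bis-peptide Rhodamine110 substrate by 25 nM linked NS2B-NS3 at room temperature.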
# [4] = tested on: Zika virus NS2B-NS3 protease (linked construct); assay: 384 well plate NINDS Rhodamine confirmatory qHTS for Zika virus inhibitors (AID 1347164); conditions: rhodamine-110 peptide substrate fluorescence; series mostly up to 100 µM;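 note: fluorescence from protease cleavage of Ac-LKRR-rhodamine 110 substrate; top concentration of the series differs between compounds; nearly all actives have a fitted effect of over 65% in size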
# How it was run: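 Linked protease at a final 5 nM, 30 nM or 60 nM was preincubated ~15 min with compounds, then given 10 microM Ac-LKRR-Rhodamine 110. Fluorescence (ex 485/em 538 nm) after 25 min in the dark at room temperature.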
# [5] = Vero cells viability qHTS for Zika virus inhibitors (AID 1347167); conditions: cytotoxicity counter-screen (Zika); series mostly up to 45.9 µM
# How it was run: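 Compounds were tested in concentration series on cells grown in DMEM containing 4% FBS. After 24 to 48 hours, cellular ATP was measured by luminescence with CellTiter Glo.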
smiles,measurement,setting,value
CC1(C)CCCC2(C)C=C(C(=O)O)C(O)CC12 (stereo unspecified),Potency,[1],inactive
CC(C)c1c2cc(-c3ccnc(NC4CCC(NC5CCOCC5)CC4)n3)ccc2nn1C (stereo unspecified),Potency,[2],inactive
same,Potency,[1],inactive
Cn1cc(-c2ccc3nnc(Sc4ccc5nn(C)cc5c4)n3n2)cn1,Potency,[2],inactive
same,Potency,[1],inactive
CCc1cccc(CC)c1NC(=O)c1nn(C)c2c1CCc1cnc(Nc3ccc(C(=O)NC4CCN(C)CC4)cc3OC(F)(F)F)nc1-2,Potency,[1],inactive
O=C(CCCCN1CCOCC1)Nc1ccc(-c2cccnc2)cc1,Potency,[1],inactive
CC(=O)O[C@@H]1[C@H](O[C@@H]2O[C@@H](CO)[C@H](O)[C@H]2O)[C@@H](O[C@@H]2O[C@@H](C)[C@H](O[C@@H]3OC[C@@H](O)[C@H](O)[C@H]3O)[C@@H](O)[C@H]2O)[C@H](OC(=O)[C@]23CCC(C)(C)C[C@H]2C2=CCC4[C@@]5(C)CC[C@H](O[C@@H]6O[C@H](C(=O)O)[C@@H](O)[C@H](O)[C@H]6O[C@@H]6O[C@H](CO)[C@H](O)[C@H](O)[C@H]6O)[C@@](C)(C=O)C5CC[C@@]4(C)[C@]2(C)CC3)O[C@@H]1C (stereo partly specified),"activity change, negative = inhibition",[2],10.7% [at 19.1 µM]
same,"activity change, negative = inhibition",[1],-19.7% [at 10.7 µM]
Cc1cc(C(N)=O)ccc1-n1c(CCC(=O)O)ccc1-c1ccc(-n2ccnc2)cc1,Potency,[1],inactive
C#CCN(Cc1cc2c(=O)[nH]c(C)nc2cc1Br)c1ccc(C(=O)NCc2cccnc2)cc1,Potency,[2],39.8 µM (active)
same,Potency,[1],inactive
same,Potency,[3],31.2 µM (active)
CN1C2CCC1CC(OC(=O)[C@H](CO)c1ccccc1)C2 (stereo partly specified),Potency,[1],inactive
C=C[C@H]1C(O[C@@H]2O[C@H](CO)[C@@H](O)[C@H](O)[C@H]2O)OC=C2C(=O)N3CCc4c([nH]c5ccccc45)C3CC21 (stereo partly specified),Potency,[2],inactive
same,Potency,[1],inactive
CCOCc1cc(OC)c(-c2ccc(C[C@H](NC(=O)c3c(F)cccc3F)C(=O)O)cc2)c(OC)c1,Potency,[1],inactive
C=C1C(OC(=O)/C(C)=C\C)[C@@]23CCC4[C@@](C)(CCC[C@@]4(C)C(=O)O)C2CC[C@H]1C3OC(C)=O (stereo partly specified),Potency,[1],inactive
OC/C=C/C=C/[C@H]1Cc2cc(O)cc(O)c2O1,Potency,[2],39.8 µM (active)
same,Potency,[1],inactive
same,Potency,[3],27.8 µM (active)
Cc1cc(Nc2nc(NC(C)c3ncc(F)cn3)ncc2Cl)n[nH]1 (stereo unspecified),Potency,[1],inactive
O=C(c1cccc(Cl)c1F)N1CCN(Cc2cccc(Nc3nccs3)n2)CC1,Potency,[2],inactive
same,Potency,[1],inactive
C=CC(=O)Nc1cccc(Nc2nc(Nc3ccc(N4CCN(C(C)=O)CC4)cc3OC)ncc2C(F)(F)F)c1,Potency,[2],inactive
same,Potency,[1],inactive
O=C(/C=C/c1ccc(O)cc1)N[C@@H](Cc1ccc(O)cc1)C(=O)O,Potency,[1],inactive
COC(=O)CCC(=O)OC[C@]1(C)CCC[C@@]2(C)C3CC[C@]4(C)C=CC3(CCC12)C4 (stereo partly specified),Potency,[2],inactive
same,Potency,[3],inactive
O=C1CCC(c2ccccc2)(C2CCN(Cc3ccc(I)cc3)CC2)C(=O)N1 (stereo unspecified),Potency,[1],inactive
C[C@@H]1CC[C@@]2(OC1)O[C@H]1C[C@H]3[C@@H]4CC=C5C[C@@H](O)CC[C@]5(C)[C@H]4CC[C@]3(C)[C@H]1[C@@H]2C,Potency,[1],inactive
Nc1ncnc2c([C@@H]3N[C@H](CO)[C@@H](O)[C@H]3O)c[nH]c12,Potency,[2],inactive
same,Potency,[1],inactive
same,Potency,[3],inactive
same,Potency,[4],inactive
same,outcome,[5],inactive
C=C1C(=O)O[C@H]2C1[C@H](OC(=O)/C(=C/CO)COC(=O)/C(C)=C/CO)CC(=C)[C@@H]1CC(=O)[C@@H](C)[C@@H]12 (stereo partly specified),Potency,[1],inactive
O=C1NC(Cc2ccccc2)C(=O)N2CCCC12 (stereo unspecified),Potency,[1],inactive
CO[C@H]1O[C@@H]2O[C@]3(C)CC[C@H]4[C@H](C)CC[C@@H]([C@H]1C)[C@@]24OO3,Potency,[1],inactive
C=CCC1=C[C@]2(OC)[C@H](C)[C@@H](c3ccc(O)c(OC)c3)O[C@]2(OC)CC1=O,Potency,[1],inactive
CC1OC2OC(=O)C3(C)CC4=C(CO)C5=C(CC(=O)C4(C)C(C1=O)C23)C(C)(C)OC(=O)C5 (stereo unspecified),Potency,[2],inactive
same,Potency,[1],inactive
CCCCc1ccc(C(=O)Nc2cc(-c3ccc(Cl)cc3)nn2-c2ccc(Cl)cc2)cc1,Potency,[2],39.8 µM (active)
same,Potency,[1],inactive
same,Potency,[3],inactive
C[C@@H]1C[C@H]2O[C@@H]2/C=C\C=C\C(=O)Cc2c(Cl)c(O)cc(O)c2C(=O)O1,Potency,[2],inactive
same,Potency,[1],inactive
CC(C)N(CCCCOCC(=O)NS(C)(=O)=O)c1cnc(-c2ccccc2)c(-c2ccccc2)n1,Potency,[2],7.94 µM (active)
same,Potency,[1],28.2 µM (active)
CC(=O)C1=CCC2C3CCC4CC(O[C@@H]5O[C@H](CO)[C@@H](O[C@@H]6O[C@@H](C)[C@H](O)[C@@H](O)[C@H]6O)[C@H](O)[C@H]5O[C@@H]5O[C@H](CO)[C@@H](O)[C@H](O)[C@H]5O)CCC4(C)C3CCC12C (stereo partly specified),Potency,[2],inactive
same,Potency,[1],inactive
